PubChem BioAssay
A number with no mark means an inactive call. Active and inactive are the calls of the source.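 Rule for the calls, unless noted: active = inhibition at or above 50% at 10 µM; inactive = inhibition below 50%.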

Assay: inhibitors of Sendai virus-induced IRF3 signaling, primary screen, TLR/RLR signaling modifier project, cell-based, Sendai virus stimulus, luciferase, 10K MLSCN set (AID 602276);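 note: firefly luciferase from ISG56 promoter only with Renilla not read in this screen; 0% = Sendai virus plus DMSO and 100% = medium plus DMSO without virus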
Conditions: HEK293 RL24 IRF3 luciferase reporter, at 10 µM, active compounds read high

| Structure (SMILES) | inhibition |
| --- | --- |
| CC(=O)Nc1cccc(OCC(O)Cn2cnc3ccccc32)c1 (stereo not given) | 14.1% |
| Cc1ccc(N2CCN(CCc3nc4cc(NS(C)(=O)=O)ccc4n3C)CC2)cc1 | -11.6% |
| COc1cc2c(cc1OC)C(c1cccnc1)CC(=O)N2 (stereo not given) | 9.14% |
| COc1ccc(S(=O)(=O)N2CCCC(C(=O)N3CCCCCC3)C2)cc1 (stereo not given) | 12% |
| COCCCNC(=O)CSc1ccc(Cl)cc1 | 1.1% |
| CCOc1cc(C(=O)N(C)Cc2cc3ccccc3[nH]c2=O)cc(OCC)c1OCC | 11.9% |
| CCOC(=O)CN1CC23C=CC(O2)C(C(=O)NC2CCCC2)C3C1=O (stereo not given) | 11.3% |
| O=C(CN1C(=O)c2ccccc2C1=O)Nc1ccccc1C(=O)N1CCCC1 | 4.76% |
| CCOC(=O)CSC1=C(C#N)C(c2ccc(C)o2)CC(=O)N1 (stereo not given) | 10.4% |
| CCCSc1nc2c(cnn2-c2ccc(C)cc2)c(=O)[nH]1 | -9.65% |
| Cc1cc(C(=O)N2CCN(c3ncccn3)CC2)cs1 | 13.1% |
| Cc1cc(NC(=O)CSc2nc(CCC3CCCC3)nc3ccccc23)no1 | 8.39% |
| CCCC(CCC)C(=O)NCCN1CCOCC1 | 11% |
| CC(=O)NC(Cc1c[nH]c2ccccc12)C(=O)OCC(=O)Nc1cc(C)on1 (stereo not given) | -5.34% |
| COc1ccccc1OCC(=O)NCC1CCCCC1 | -1.17% |
| CC1(C)CC(=O)c2sc(NS(C)(=O)=O)nc2C1 | 18.2% |
| CSC1=NCCN1C(=O)c1ccc(S(=O)(=O)N2CCCC2)cc1 | 11.2% |
| CC12CN3CC(C)(CN(C1)C3c1ccc(Cl)cc1Cl)C2=O (stereo not given) | 1.89% |
| CCOC(=O)c1ccc(NC(=O)CSC2=NC(=O)C(CC)C(=O)N2)cc1 (stereo not given) | -3.93% |
| O=C(C1CCCN(S(=O)(=O)c2cccnc2)C1)N1CCn2c1nc1ccccc12 (stereo not given) | -7.64% |

| Structure (SMILES) | inhibition |
| --- | --- |
| COc1ccc(C)cc1NC(=O)CN(Cc1nnc(-c2ccc(Cl)cc2)o1)C1CCCC1 | -26.9% |
| Cc1occc1-c1nc(-c2ccncc2)no1 | -46.9% |
| Cn1c(=O)c2c(nc(SCC(=O)NCc3ccco3)n2C)n(C)c1=O | 3.04% |
| CCCCP(=O)(CCCC)Cc1ccccc1O | -4.65% |
| CN(C)c1nc(N)nc(-c2nc3ccccc3s2)n1 | -26% |
| Cc1ccc(NC(=O)c2ccco2)c(NC(=O)c2cccs2)c1 | 14.6% |
| Nn1c(SCC(=O)Nc2ccc(F)cc2)nnc1-c1cccnc1 | 12.6% |
| CCOC(=O)c1ccccc1NC1c2ccccc2C(=O)N1C1CCN(C(=O)OCC)CC1 (stereo not given) | 14.7% |
| CC(Sc1nc(-c2ccccc2)cc(C(F)(F)F)n1)C(=O)N1CCCC1 (stereo not given) | 5.88% |
| Clc1ccc(Nc2ncnc3c2cnn3-c2ccccc2)cc1 | -24% |
| Cc1csc(SCCn2c(N3CCCC3)nc3c2c(=O)[nH]c(=O)n3C)n1 | 1.74% |
| CC(CCc1ccccc1)NCc1ccncc1 (stereo not given) | 12.9% |
| CCCCCSc1nc2c(cnn2-c2ccccc2)c(=O)[nH]1 | 11.4% |
| Cc1ccc2c(c1)CCCN2C(=O)Nc1ccc2c(c1)OCO2 | 13.6% |
| CCc1c(C(=O)N2CCOCC2)csc1C | -0.247% |
| Cc1c(-n2c(CN3C(=O)c4ccccc4C3=O)nc3ccccc3c2=O)c(=O)n(-c2ccccc2)n1C | 5.03% |
| Cn1c(=O)[nH]c(=O)c2c1ncn2CCN1CCOCC1 | 8.85% |
| CC1C(=O)C(C)C(c2cccs2)NC1c1cccs1 (stereo not given) | 3.78% |
| CCOC(=O)c1ccc(NS(=O)(=O)c2ccc3c(c2)CCCN3C(C)=O)cc1 | 1.89% |
| O=C(Nc1sc2c(c1C(=O)NCc1ccco1)CCCC2)c1ccc2c(c1)OCO2 | -29.8% |

Assay: inhibitors of poly I:C-induced TLR3 signaling, primary screen, cell-based, poly I:C stimulus, luciferase, 10K MLSCN set (AID 602277;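 active = inhibition of the reporter signal at or above 50%; inactive = inhibition below 50%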)
Conditions: HEK293-TLR3 RL24 IRF3 luciferase reporter, at 10 µM, active compounds read high

| Structure (SMILES) | inhibition |
| --- | --- |
| CC(=O)Nc1cccc(OCC(O)Cn2cnc3ccccc32)c1 (stereo not given) | 25.8% |
| Cc1ccc(N2CCN(CCc3nc4cc(NS(C)(=O)=O)ccc4n3C)CC2)cc1 | -19.7% |
| COc1cc2c(cc1OC)C(c1cccnc1)CC(=O)N2 (stereo not given) | 14.4% |
| COc1ccc(S(=O)(=O)N2CCCC(C(=O)N3CCCCCC3)C2)cc1 (stereo not given) | 10.4% |
| COCCCNC(=O)CSc1ccc(Cl)cc1 | 10.8% |
| CCOc1cc(C(=O)N(C)Cc2cc3ccccc3[nH]c2=O)cc(OCC)c1OCC | 18.9% |
| CCOC(=O)CN1CC23C=CC(O2)C(C(=O)NC2CCCC2)C3C1=O (stereo not given) | 29.5% |
| O=C(CN1C(=O)c2ccccc2C1=O)Nc1ccccc1C(=O)N1CCCC1 | 11.3% |
| CCOC(=O)CSC1=C(C#N)C(c2ccc(C)o2)CC(=O)N1 (stereo not given) | 87.6% (active) |
| CCCSc1nc2c(cnn2-c2ccc(C)cc2)c(=O)[nH]1 | 10.6% |
| Cc1cc(C(=O)N2CCN(c3ncccn3)CC2)cs1 | -6.87% |
| Cc1cc(NC(=O)CSc2nc(CCC3CCCC3)nc3ccccc23)no1 | 27.2% |
| CCCC(CCC)C(=O)NCCN1CCOCC1 | 28.6% |
| CC(=O)NC(Cc1c[nH]c2ccccc12)C(=O)OCC(=O)Nc1cc(C)on1 (stereo not given) | 8.03% |
| COc1ccccc1OCC(=O)NCC1CCCCC1 | -7.1% |
| CC1(C)CC(=O)c2sc(NS(C)(=O)=O)nc2C1 | 27.8% |
| CSC1=NCCN1C(=O)c1ccc(S(=O)(=O)N2CCCC2)cc1 | 33.2% |
| CC12CN3CC(C)(CN(C1)C3c1ccc(Cl)cc1Cl)C2=O (stereo not given) | 28.2% |
| CCOC(=O)c1ccc(NC(=O)CSC2=NC(=O)C(CC)C(=O)N2)cc1 (stereo not given) | -17% |
| O=C(C1CCCN(S(=O)(=O)c2cccnc2)C1)N1CCn2c1nc1ccccc12 (stereo not given) | -1.49% |

| Structure (SMILES) | inhibition |
| --- | --- |
| COc1ccc(C)cc1NC(=O)CN(Cc1nnc(-c2ccc(Cl)cc2)o1)C1CCCC1 | -33.6% |
| Cc1occc1-c1nc(-c2ccncc2)no1 | -90.8% |
| Cn1c(=O)c2c(nc(SCC(=O)NCc3ccco3)n2C)n(C)c1=O | 5.37% |
| CCCCP(=O)(CCCC)Cc1ccccc1O | 9.82% |
| CN(C)c1nc(N)nc(-c2nc3ccccc3s2)n1 | -41.6% |
| Cc1ccc(NC(=O)c2ccco2)c(NC(=O)c2cccs2)c1 | 16.5% |
| Nn1c(SCC(=O)Nc2ccc(F)cc2)nnc1-c1cccnc1 | 25.6% |
| CCOC(=O)c1ccccc1NC1c2ccccc2C(=O)N1C1CCN(C(=O)OCC)CC1 (stereo not given) | 38.1% |
| CC(Sc1nc(-c2ccccc2)cc(C(F)(F)F)n1)C(=O)N1CCCC1 (stereo not given) | 16.9% |
| Clc1ccc(Nc2ncnc3c2cnn3-c2ccccc2)cc1 | -67.8% |
| Cc1csc(SCCn2c(N3CCCC3)nc3c2c(=O)[nH]c(=O)n3C)n1 | 16.5% |
| CC(CCc1ccccc1)NCc1ccncc1 (stereo not given) | 23.5% |
| CCCCCSc1nc2c(cnn2-c2ccccc2)c(=O)[nH]1 | 27.5% |
| Cc1ccc2c(c1)CCCN2C(=O)Nc1ccc2c(c1)OCO2 | 14.5% |
| CCc1c(C(=O)N2CCOCC2)csc1C | -13.5% |
| Cc1c(-n2c(CN3C(=O)c4ccccc4C3=O)nc3ccccc3c2=O)c(=O)n(-c2ccccc2)n1C | 24.9% |
| Cn1c(=O)[nH]c(=O)c2c1ncn2CCN1CCOCC1 | 16.4% |
| CC1C(=O)C(C)C(c2cccs2)NC1c1cccs1 (stereo not given) | 3.34% |
| CCOC(=O)c1ccc(NS(=O)(=O)c2ccc3c(c2)CCCN3C(C)=O)cc1 | 6.65% |
| O=C(Nc1sc2c(c1C(=O)NCc1ccco1)CCCC2)c1ccc2c(c1)OCO2 | -179% |
